A selection: hits, their analogues and other compounds. The true share with any hit is near 2.1%.
LANA-H2B inh: blocks KSHV LANA binding to histone H2A/H2B | Q9QR71 | AID 2629 | actives 0.6% (n = 320,000) | cell-free LANA-H2A/H2B peptide, fluorescence polarization | inhibition, % (concentration not given with the values); in the data active = inhibition mostly above about 10%, no sharp cut-off; inactive = mostly below about 6.7%
SUMO Mot1 rescue: SUMOylation pathway inhibition by Mot1-301 growth rescue; S. cerevisiae Mot1-301 growth rescue, ATP luminescence, 38.5C; percent above DMSO median, 100 means doubled; growth rescue, % at 18.8 µM; actives 1% (n = 320,000);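 active = every valid replicate shows activation above 250% relative to neutral control wells; inactive = the rest, any valid replicate at or below 250%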;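 also: OY570 slx delta 5 strain wells were the positive control but not used for scaling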
IDE cell inh: cellular human IDE inhibition; AID 434962; HEK cells, FAbetaB cleavage, fluorescence polarization; inhibition, % at 5.59 µM; P14735; actives 0.41% (n = 320,000);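 active = percent inhibition above the average of all tested compounds plus 3 SD, set per screening campaign, cut at about 16% in these data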;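 also: IDE supplied by intact live HEK cells; FP after avidin binding of uncleaved biotin substrate so inhibition keeps polarization high; 0% = DMSO wells and 100% = 60 µM reference IDE inhibitor Ii1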
HDAC3 inh: blocks human histone deacetylase 3 | O15379 | recombinant HDAC3, fluorogenic peptide/trypsin coupled, fluorescence | inhibition, % at 8.3 µM | actives 0.15% (n = 320,000); in the data active = inhibition above about 26%, passing the limit was not always enough
Target sequence (O15379 whole entry, looked up): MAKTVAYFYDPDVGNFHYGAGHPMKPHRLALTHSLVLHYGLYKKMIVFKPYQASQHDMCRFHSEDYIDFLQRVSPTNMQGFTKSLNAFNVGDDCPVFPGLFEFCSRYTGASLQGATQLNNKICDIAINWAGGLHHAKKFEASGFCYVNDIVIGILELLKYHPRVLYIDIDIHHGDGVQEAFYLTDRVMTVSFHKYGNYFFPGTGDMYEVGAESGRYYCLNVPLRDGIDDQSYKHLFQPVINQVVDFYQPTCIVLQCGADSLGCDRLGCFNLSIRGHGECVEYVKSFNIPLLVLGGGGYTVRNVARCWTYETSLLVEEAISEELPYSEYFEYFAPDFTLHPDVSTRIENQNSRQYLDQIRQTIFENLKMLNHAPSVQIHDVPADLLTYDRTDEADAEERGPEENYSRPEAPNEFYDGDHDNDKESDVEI
IDE act: IDE (human) activation, cell-based; activation, % at 5.96 µM; HEK cells, FAbeta-B cleavage, fluorescence polarization; 0% vehicle, 100% cell-free pure enzyme wells; actives 0.073% (n = 340,000); P14735;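 active = activation above the mean of all tested compounds plus 3 SD, set per screening campaign, cut at about 17% in these data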
Starred values were filed as active, the others as inactive; . = no result given; + = active, no number.

SMILES | LANA-H2B inh | SUMO Mot1 rescue | IDE cell inh | HDAC3 inh | IDE act
Cc1onc(-c2ccccc2)c1C(=O)N1CCN(c2ccccc2)CC1 | -3 | -15 | -5 | 0 | 0
COc1ccc(C(=O)NC2=Nc3ccccc3N=C(C)C2c2ccccc2)cc1 (stereo not given) | 3 | 408 | 6 | 77* | -1
COc1cccc(C2CC(=O)N3CN(c4cccc(Cl)c4C)CSC3=C2C#N)c1OC (stereo not given) | -1 | -6 | 1 | 51* | -25
COc1cccc(/C=C(\C#N)c2nc3ccccc3[nH]2)c1OCC(=O)O | 2 | 204 | 0 | 14 | 3
C[C@H](NC(CCc1ccccc1)C(=O)O)C(=O)N1CCC[C@H]1C(=O)O (stereo not given in full) | -4 | -7 | -1 | -3 | .
CSCCC(NS(=O)(=O)c1ccc(Cl)c(Cl)c1)C(=O)O (stereo not given) | 17* | 673 | 0 | 4 | 3
CN(CC1COc2ccccc2O1)C(=O)CSc1ncnc2sccc12 (stereo not given) | -1 | 2 | 0 | 7 | 2
Cc1cc(=O)oc2cc(OCC(=O)N/N=C/c3cc([N+](=O)[O-])ccc3O)ccc12 | + | -1 | 4 | -5 | 0
Cn1c(=O)cc2c3c(c(N4CCCCC4)ccc31)C(=O)c1ccccc1-2 | 22* | -20 | 5 | 6 | .
CCNc1ccccc(-c2ccc3ccccc3n2)c1=O | -1 | 10 | 3 | 1 | -5
CCOCCCNC(=O)c1ccc(NC(C)=O)cc1 | 0 | 17 | 0 | 1 | 3
CC(C)c1ccc(N=c2c([N+](=O)[O-])nn(-c3ccc4c(c3)OCCO4)n2O)cc1 | 0 | 12 | -6 | 11 | 6
COCCn1c(SCC(=O)N2CCc3ccccc32)nc2c(c1=O)SC(C)C2 (stereo not given) | 8.1* | -9 | -1 | 0 | -1
Cc1cc(N/N=C/c2c[nH]c3ccccc23)c2ccccc2n1 | -1 | 30 | -1 | -1 | 3
O=C(O)c1ccccc1C(=O)NNc1ccc(F)cc1 | 2 | 267* | -1 | 0 | 0
C=CCc1ccccc1OCC(O)CN1C(=O)c2ccccc2C1=O (stereo not given) | 13* | -12 | 2 | -1 | -4
COC(=O)c1ccc(Cn2c(O)c(N=NC(N)=S)c3ccccc32)o1 | 4 | -13 | -3 | 39* | 1
COc1cc(/C=C2\S/C(=N/S(=O)(=O)Cc3ccccc3)NC2=O)c([N+](=O)[O-])cc1OC | -3 | -19 | 0 | 5 | 4
Cn1nccc1C(=O)NC1CCCc2c1cnn2-c1ccc(C(C)(C)C)cc1 (stereo not given) | 3 | 1 | 7 | 3 | 7
CCCCn1c(N)c(N(CCOC)C(=O)CN2C(=O)NC3(CC(C)CC(C)(C)C3)C2=O)c(=O)[nH]c1=O (stereo not given) | . | . | . | . | 5
COc1ccc(-c2nc(CS(=O)CC(=O)NC(C)CCc3ccccc3)c(C)o2)cc1OC (stereo not given) | -1 | -10 | 1 | -7 | 4
Clc1nc(-c2ccccc2)ncc1Oc1ccccc1 | -1 | -1 | 1 | -3 | .
O=C1c2ccccc2C(=O)N1CCCSc1nc2ccccc2o1 | 15* | -13 | -1 | 4 | 3
N/C(=N\OC(=O)C1CCCCC1)c1cccc([N+](=O)[O-])c1 | 15* | 12 | 7 | 2 | 6
O=C(COc1ccc2c3c(c(=O)oc2c1)CCC3)NCC1CCC(C(=O)O)CC1 (stereo not given) | 1 | 9 | -15 | -3 | 6
SMILES | LANA-H2B inh | SUMO Mot1 rescue | IDE cell inh | HDAC3 inh | IDE act
Cn1cnnc1SCc1cccc(Br)c1 | -5 | 264* | 4 | 2 | -1
COc1ccc(NC(=O)CSc2nnc(Cc3ccc(C)cc3)c(=O)n2N)cc1OC | -2 | 7 | -5 | -11 | 2
Cn1cccc1CC(=O)NNC(=O)Nc1cccc(Cl)c1 | -2 | 7 | -3 | -2 | 2
CCOc1ccc(N(CC(=O)Nc2cc(C)cc(C)c2)S(C)(=O)=O)cc1 | 0 | 0 | 1 | . | 4
CCCOc1ccccc1C1NC(=O)NC(C)=C1C(=O)OCCOC (stereo not given) | -4 | -12 | 6 | 6 | -4
Cn1cccc1CC(=O)NNC(=O)Nc1ccc(Cl)cc1 | 76* | -7 | -3 | 4 | 3
Cc1ccc(NC(=O)CSc2nnc(COc3ccccc3F)n2N)cc1S(=O)(=O)N1CCOCC1 | . | . | . | . | -4
Cn1c(=O)c2c(-c3ccccc3)n(Cc3cccnc3)cc2n(C)c1=O | -1 | 290* | 6 | 4 | -1
CC(=O)Nc1ccc(OC(=O)c2cccnc2)cc1 | -1 | -8 | 0 | 2 | 2
COc1ccccc1CNC(=O)COC(=O)c1cc(=O)c2ccccc2o1 | 17* | 6 | 9 | 4 | 3
NC(=O)c1ccc(-n2nnnc2Oc2ccccc2C(=O)N2CCOCC2)cc1 | -1 | 119 | -3 | 1 | 4
O=C(Cc1ccccc1)NCC(=O)N/N=C/c1cccnc1 | 2 | -8 | 1 | -1 | 3
CCN(CC)S(=O)(=O)c1ccc(C(=O)N2CCN=C2SCc2cccnc2)cc1 | 26* | 169 | -5 | -3 | 3
Fc1c(F)c(F)c(N/N=C/c2c[nH]c3ccccc23)c(F)c1F | -3 | 55 | 2 | 32* | -1
C=C(C)CNC(=S)N/N=C1\CCCCc2ccccc21 | -7 | 311* | 5 | -8 | 3
CN(c1ccccc1)S(=O)(=O)c1ccc(C(=O)N2CCN(c3ccccc3F)CC2)cc1 | 0 | 10 | -2 | 3 | 2
c1ccc2[nH]c3cc4ncnc4cc3nc2c1 | 26* | 12 | -5 | 1 | 2
CSc1cccc(CN2CCCC(CO)(Cc3cccc(Cl)c3)C2)c1 (stereo not given) | -8 | -7 | -1 | 1 | 2
Cc1cc(C)cc(OCC(O)CN2CCN(Cc3ccc4c(c3)OCO4)CC2)c1 (stereo not given) | 0 | 310* | -4 | -8 | 5
O=C1OCCC1Sc1nnc(-c2ccc3c(c2)OCO3)n1-c1ccccc1 (stereo not given) | -1 | 340* | 7 | 10 | 2
COc1ccccc1CC(=O)N(Cc1ccccc1)c1ccc(C)cc1 | 22* | 11 | 0 | 0 | 1
COc1cc(/C=N/NS(=O)(=O)c2ccc(C)cc2)ccc1OCc1ccc(C(=O)O)cc1 | 2 | -3 | -6 | 8 | 2
COc1ccc2oc(=O)c(C(=O)NCCc3ccc(OC)c(OC)c3)cc2c1 | 12* | 12 | 5 | -2 | 2
O=C(C1CC(c2ccc(F)cc2)=NO1)N1CCN(Cc2ccccc2)CC1 (stereo not given) | 0 | 318* | 1 | -2 | 2
CC1CCN(C(=O)CSc2nc(N)c(NC(=O)c3ccccc3)c(=O)[nH]2)CC1 | 48* | 74 | 8 | -5 | 2
Cc1cccc(NC(=O)C(C)Sc2nnc(-c3cccnc3)o2)c1 (stereo not given) | 0 | 0 | -1 | 2 | 1
COc1ccc(NC(=O)c2ccco2)cc1NC(=O)c1ccc(C)cc1 | 3 | . | 2 | 6 | -1
COc1ccc(CC(=O)N2CCc3cc(OC)c(OC)cc3C2)cc1 | -2 | -4 | 3 | 0 | 0
